Assay outcomes as filed in PubChem BioAssay.
Only some compounds are listed: those with a hit (about 1% of all), similar ones and a draw of the others.
gsp ag – qHTS for Agonist of gsp, the Etiologic Mutation Responsible for Fibrous Dysplasia/McCune-Albright Syndrome: qHTS. actives 0.13% (n = 340,000). Potency, µM (top dose mostly 76.9 µM), inactives show at the top dose activation (cAMP increase), usual class: activators. AID 624287, 2012. gsp mutant cells, cAMP HTRF, 30 min; active means well fitted activation curve with a large enough effect; inconclusive means small, poorly fitted or top-dose-only effect, or another doubt; inactive means no such curve, though single readings can be large or run the other way; cell line not stated here;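 further: phosphodiesterase inhibitor Ro 20-1724 added with compounds to block cAMP breakdown; potency means the concentration at half of the fitted maximal effect; nearly all actives have a fitted effect of over 60% in size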
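Cells stably selected in G418 were plated at 2000/well, grown 16-24 hr, then given compounds in DMSO with the PDE inhibitor […] (300 uM solution added) for 30 min at 37C; cAMP was read by HTRF.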
RXFP1 agonist – qHTS Assay for Agonists of the Relaxin Receptor RXFP1; HEK293T-RXFP1 cAMP TR-FRET, 30 min; response scale: percent of porcine relaxin response, buffer zero; Potency, µM (series often up to 57.5 µM), for inactives: at the highest dose activation, actives largely listed as activators; Relaxin receptor 1 (Homo sapiens), Q9HBX9; actives 0.3% (n = 370,000); further: potency means the concentration at half of the fitted maximal effect; on the % scale 0 is the no-effect control and ±100 the full control effect; nearly all actives have a fitted effect of over 60% in size
Target sequence (Q9HBX9 whole entry, looked up): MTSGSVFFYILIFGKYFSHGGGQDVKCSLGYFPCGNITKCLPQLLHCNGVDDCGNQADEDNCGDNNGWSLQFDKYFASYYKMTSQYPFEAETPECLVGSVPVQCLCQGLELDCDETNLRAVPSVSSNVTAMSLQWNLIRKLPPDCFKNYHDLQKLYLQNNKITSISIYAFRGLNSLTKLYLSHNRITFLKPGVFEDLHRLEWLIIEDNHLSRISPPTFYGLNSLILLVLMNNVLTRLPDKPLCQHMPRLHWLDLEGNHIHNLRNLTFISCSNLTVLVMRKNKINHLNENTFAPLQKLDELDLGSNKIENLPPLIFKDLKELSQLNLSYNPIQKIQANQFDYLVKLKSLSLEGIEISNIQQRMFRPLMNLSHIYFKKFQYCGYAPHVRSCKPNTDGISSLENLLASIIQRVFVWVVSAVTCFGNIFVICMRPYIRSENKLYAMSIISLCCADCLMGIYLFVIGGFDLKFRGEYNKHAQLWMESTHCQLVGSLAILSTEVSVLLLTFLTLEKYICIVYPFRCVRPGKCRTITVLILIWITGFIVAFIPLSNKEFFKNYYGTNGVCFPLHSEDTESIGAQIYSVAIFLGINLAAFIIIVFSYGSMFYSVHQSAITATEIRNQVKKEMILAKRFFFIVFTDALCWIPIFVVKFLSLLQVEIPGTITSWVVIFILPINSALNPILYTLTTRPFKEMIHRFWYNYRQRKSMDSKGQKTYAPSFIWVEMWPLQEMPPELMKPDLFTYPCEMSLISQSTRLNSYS
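HEK293T cells stably expressing RXFP1 were pretreated with the PDE4 inhibitor Ro 20174, exposed to compounds for 30 min at 37C, lysed, and cAMP was read by TR-FRET. Data normalized to buffer (basal) and 29 nM porcine relaxin (100%).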
miR-21 act – qHTS Assay for Modulators of miRNAs and/orActivators of miR-21 | HeLa miR-21 FLuc reporter, luciferase, 48 h | 340,000 tested, under 10 active | AID 2288, 2010 | Potency, µM (series often up to 38.3 µM), for inactives: top-dose activity change, positive = activation, hits mostly activators;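 further: % of control where 0% means no effect; miR-21 action dims this reporter so a rising signal means less miR-21 action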
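HeLa cells endogenously expressing miR-21, stably carrying CMV-driven firefly luciferase with a downstream miR-21 binding site, 2000 cells/well. Titrations up to approximately 40 uM, 48 hours; luciferase luminescence read.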
KinaseGlo FLuc – Counterscreen for Luciferase (Kinase-Glo TM) Inhibition; Kinase-Glo luciferase, ATP luminescence, 8 min; actives 0.28% (n = 200,000); AID 1379, 2008; Luciferin 4-monooxygenase (Photuris pensylvanica), Q27757; Potency, µM (series often up to 38.3 µM), for inactives: at the highest dose activity change, negative = inhibition, usual class: inhibitors; further: potency means the concentration at half of the fitted maximal effect; on the % scale 0 is the no-effect control and ±100 the full control effect; nearly all actives have a fitted effect of over 60% in size
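Substrate mix (final 50 mM imidazole pH 7.2, 50 mM KCl, 7 mM MgCl2, 10 uM ATP, 0.01% Tween 20, 0.05% BSA) plus pin-tool compound, then Kinase-Glo detection mix; 8 min ambient, luminescence read.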
gsp antagonist – qHTS for Antagonists of gsp, the Etiologic Mutation Responsible for Fibrous Dysplasia/McCune-Albright Syndrome: qHTS; gsp-mutant cells, cAMP HTRF, 30 min; Potency, µM (titrated, usually from 76.9 µM), without a hit: at the highest dose activity change, negative = inhibition, hits mostly inhibitors; actives 0.4% (n = 340,000); AID 624288, 2012; calls by dose curve; cell line not stated here;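 further: intracellular cAMP measured with PDE inhibitor Ro 20-1724 present during compound exposure; potency means the concentration at half of the fitted maximal effect; on the % scale 0 is the no-effect control and ±100 the full control effect; nearly all actives have a fitted effect of over 65% in size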
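Cells, 2000/well, grown 16–24 h in DMEM 10% FBS with 0.5 mg/ml G418, then compounds plus […] (300 uM addition stock), 30 min at 37C. cAMP read by HTRF (cAMP-d2 and anti-cAMP antibody-K in lysis buffer) after 30 min RT.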
RXFP1 antagonist – qHTS Assay for Antagonists of the Relaxin Receptor RXFP1. Relaxin receptor 1 (Homo sapiens), Q9HBX9. actives 0.59% (n = 350,000). activity change, negative = inhibition, % at 57.5 µM. AID 1259400, 2018. HEK293-RXFP1, relaxin-stimulated cAMP HTRF, 30 min; active compounds read low;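 active means activity change of -60% or lower, but not beyond a set lower limit; inconclusive means change between -60% and -40%, or beyond the set limit; inactive means change above -40%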; further: on the % scale 0 is the no-effect control and ±100 the full control effect
* marks the source's active call; other numbers are inactive results; [ ] = dose if it differs, or a comment. Unless noted, the call rests on the fitted dose curve; in most records, active means well fitted curve in the direction sought with a large enough effect; inconclusive means small, poorly fitted or top-dose-only effect, or another doubt; inactive means no such curve, though single readings can be large; an effect the other way counts as inactive or inconclusive.

Cc1ccc(OCC(=O)N2CCN(c3nnc(-c4ccc(C)cc4)c4ccccc34)CC2)cc1 was read as gsp ag 1%, RXFP1 agonist 0%, miR-21 act 29%, KinaseGlo FLuc 3%, gsp antagonist 35µM* and RXFP1 antagonist -5.
For Cc1ccccc1OCC(=O)NNC(=O)C1CCN(c2ncnc3sc(C)c(C)c23)CC1 the results were gsp ag 0%, RXFP1 agonist 3%, gsp antagonist 35µM* and RXFP1 antagonist -68*.
`COC(=O)CN1C(c2ccccc2O)Nc2ccc(Br)cc2C1c1ccccc1` (stereo not drawn) gave gsp ag -3%, RXFP1 agonist -1%, miR-21 act -1%, KinaseGlo FLuc -2%, gsp antagonist -4% and RXFP1 antagonist -4.
Screening N#C/C(N=Nc1ccccc1O)=N\Nc1ccccc1O returned RXFP1 agonist -6% and gsp antagonist 35µM*.
`COc1cccc(C(=O)Nc2nc(-c3nnn(-c4cccc(Cl)c4C)c3C)ns2)c1` gave RXFP1 agonist 3% and miR-21 act 15%.
Screening CC(CC(=O)N1CCN(c2ccccc2)CC1)S(=O)(=O)c1ccc2c(c1)NC(=O)CO2 (stereo not drawn) returned gsp ag inconclusive, RXFP1 agonist 1%, miR-21 act 30%, gsp antagonist 50µM* and RXFP1 antagonist 30.
O=C(CCCCCn1c(=S)[nH]c2ccc(N3CCOCC3)cc2c1=O)NCc1ccc2c(c1)OCO2 was read as gsp ag 13%[15.4 µM], RXFP1 agonist inconclusive, miR-21 act -4%, KinaseGlo FLuc 2%, gsp antagonist -10% and RXFP1 antagonist inconclusive.
For Cc1[nH]c2ccccc2c1C(=O)COC(=O)c1nccnc1N the results were gsp ag 31%, RXFP1 agonist 1%, gsp antagonist -10% and RXFP1 antagonist -66*.
For O=[N+]([O-])c1cccc(-c2nc(-c3ccccn3)no2)c1 the results were gsp ag 51%, RXFP1 agonist 7%, miR-21 act -50%, gsp antagonist 3% and RXFP1 antagonist 10.
`CC(=O)c1sc(NC(=O)c2ccccc2F)nc1C` gave gsp ag -1%, RXFP1 agonist 7%, miR-21 act -7%, KinaseGlo FLuc 10µM* and gsp antagonist -10%.
`CSc1nc(SCC(=O)O)c2sc3nc(-c4ccccc4)c4c(c3c2n1)CCC4` gave gsp ag inconclusive, RXFP1 agonist 28µM*, miR-21 act -5%, gsp antagonist 7% and RXFP1 antagonist 0.
For COc1cc(/C=C(\C#N)c2nc3ccc(C)cc3[nH]2)cc([N+](=O)[O-])c1O the results were gsp ag -35%, RXFP1 agonist -3%, miR-21 act -49%, KinaseGlo FLuc 0%, gsp antagonist 25µM* and RXFP1 antagonist -19.
CN1/C(=C/C(=O)c2cccs2)Sc2ccccc21 was read as RXFP1 agonist 1%, miR-21 act -13% and KinaseGlo FLuc 14µM*.
`CCOc1cccc(/C=C2/NC(=O)N(CC(=O)Nc3cccc(C)c3)C2=O)c1O` gave gsp ag inconclusive, RXFP1 agonist -1%, miR-21 act 2%, KinaseGlo FLuc 1%, gsp antagonist 1% and RXFP1 antagonist -77*.
`CCc1ccccc1N(C)C(=O)c1cn(CC(C)C)c(=O)c2cc(OC)c(OC)cc12` gave RXFP1 agonist 3% and miR-21 act 24%.
Screening COC(=O)c1ccc(C2C(C(=O)c3ccc(C)o3)=C(O)C(=O)N2c2cc(C)on2)cc1 (stereo not drawn) returned gsp ag inconclusive, RXFP1 agonist inconclusive, miR-21 act -9%, gsp antagonist -13% and RXFP1 antagonist -7.
Screening COc1ccc(CCNC(=O)C2CC(=O)N(CCc3ccccc3)C2)cc1OC (stereo not drawn) returned gsp ag 18%, RXFP1 agonist -1%, miR-21 act -5%, KinaseGlo FLuc -1%, gsp antagonist 4% and RXFP1 antagonist 12.
O=C(CSc1nc(O)cc(=O)n1-c1ccccc1)Nc1ccc2c3c(cccc13)CC2 was read as gsp ag -16%[15.4 µM], RXFP1 agonist 2%, miR-21 act -2%, KinaseGlo FLuc -4%, gsp antagonist 7.1µM* and RXFP1 antagonist inconclusive.
`Cn1c(SCC(=O)Nc2ccc(NC(=O)c3ccccc3F)cc2)nnc1-c1ccncc1` gave gsp ag 6%[15.4 µM], RXFP1 agonist 23%, miR-21 act -13%, gsp antagonist 50µM* and RXFP1 antagonist 3.
Screening CNC[C@H](O)[C@@H](O)[C@H](O)[C@H](O)CO returned RXFP1 antagonist -3.
Cc1ccc(NC(=O)N2CCC(CN3CCCCCC3)CC2)c(Cl)c1 was read as RXFP1 agonist 2%, miR-21 act -19% and RXFP1 antagonist -8.
Screening CC(=O)OC[C@H]1O[C@@H](OC(C)=O)[C@H](OC(C)=O)[C@@H]1OC(C)=O returned RXFP1 antagonist 13.
Screening O=C(CSc1nc2c([nH]c3ccccc32)c(=O)n1-c1ccccc1)c1ccccc1 returned RXFP1 agonist -2%, miR-21 act 2% and RXFP1 antagonist -109*.
Screening CCOC(=O)CC(NC(=O)CCc1c(C)nc2c(c1C)c(=O)n(C)c(=O)n2C)c1ccc(OCC)c(OC)c1 (stereo not drawn) returned RXFP1 agonist 2% and miR-21 act -1%.
For CNC(=O)c1nnsc1S(=O)c1ccc(Cl)cc1 (stereo not drawn) the results were gsp ag 12%[15.4 µM], RXFP1 agonist -1%, miR-21 act inconclusive, KinaseGlo FLuc -8%, gsp antagonist -30% and RXFP1 antagonist inconclusive.
`CCOc1ccc(NC(=O)CN2CCCC2c2cccs2)cc1S(=O)(=O)N1CCCC1` (stereo not drawn) gave gsp ag inconclusive, RXFP1 agonist 0%, gsp antagonist inconclusive and RXFP1 antagonist -6.
CCOCCn1ccc2c(OCC(=O)Nc3cc(C)cc(C)c3)cccc2c1=O was read as RXFP1 agonist 1% and miR-21 act -2%.
O=C(O)CCCNc1cc(N2CCN(C(=O)c3ccco3)CC2)c2noc3c2c1C(=O)c1ccccc1-3 was read as gsp ag -48%, RXFP1 agonist -8%, miR-21 act 19%, gsp antagonist inconclusive and RXFP1 antagonist -65*.
